Molecules are shown by their SMILES. Records with an inconclusive call do not appear. The source made the active and inactive calls. Rule for the calls, unless noted: active = hit-call score of the fitted dose curve at least 0.9, where 1 is the maximum; inactive = score below 0.9.

Assay [1] addresses Paired box protein Pax-6 (Homo sapiens) (UniProt P26367). Description: ATG_Pax6_CIS: Attagene CIS-FACTORIAL HepG2 Assay for human Paired Box 6 (PAX6) (AID 2282956). The conditions noted are these: HepG2 CIS-FACTORIAL PAX6 reporter transcription, RNA readout; actives raise or lower the signal. The essentials:
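Transient MRTU transfection of HepG2 → compound exposure 24 h → TriZol RNA, oligo(dT) RT → PCR, 6-FAM primer extension, HpaI cut → capillary electrophoresis; activity fitted both directions against DMSO.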

The nature of assay [2]: ATG_PXRE_CIS: Attagene CIS-FACTORIAL HepG2 Assay for human Pregnane X Receptor Element (PXRE) (AID 2282957). The conditions noted are these: HepG2 Attagene CIS-FACTORIAL PXRE reporter, mRNA; actives raise or lower the signal. The essentials:
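Transiently transfected HepG2 cells were dosed and incubated for 24 h. RNA was then isolated, DNase-treated, reverse-transcribed and reporter sequences amplified. Labeled, HpaI-digested fragments were quantified by capillary electrophoresis against DMSO.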

Assay [3] in a line: ATG_PPRE_CIS: Attagene CIS-FACTORIAL HepG2 Assay for human Peroxisome Proliferator-activated Response Element (PPRE) (AID 2282958). The conditions noted are these: HepG2 PPRE cis-element reporter, Attagene transcription factor profiling; actives raise or lower the signal. An outline of the steps: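 Read-out: fluorescent reporter mRNA fragments resolved by capillary electrophoresis after RT-PCR. HepG2 cells carried transiently transfected PPRE-driven cis reporter constructs and were dosed for 24 h; gain or loss of signal fitted relative to DMSO.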

Assay [4] is described as follows: ATG_RORE_CIS: Attagene CIS-FACTORIAL HepG2 Assay for human RAR-related Orphan Receptor Element (RORE) (AID 2282959). The note with it: HepG2 Attagene cis-factorial RORE reporter, mRNA; actives raise or lower the signal. The essentials: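 Readout: fluorescent reporter mRNA by RT-PCR plus capillary electrophoresis, 24 h after dosing transfected HepG2 cells. Endogenous transcription factor activity on a cis promoter element is measured. Gain or loss of signal fitted against DMSO.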

Assay [5] can be described thus: ATG_Sox_CIS: Attagene CIS-FACTORIAL HepG2 Assay for human SRY-box transcription factor (SOX) (AID 2282960). The conditions noted are these: HepG2 Attagene cis-factorial SOX reporter, mRNA; actives raise or lower the signal. The essentials:
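Read-out: fluorescent RT-PCR products of SOX1-linked reporter transcripts resolved by capillary electrophoresis, fitted bidirectionally against DMSO. Transiently transfected HepG2 cells, 24 h after chemical exposure, endogenous transcription factor activity.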

The target of assay [6] is Transcription factor Sp1 (Homo sapiens) (UniProt P08047). Description: ATG_Sp1_CIS: Attagene CIS-FACTORIAL HepG2 Assay for human Specificity Protein 1 (Sp1) (AID 2282961). The conditions noted are these: HepG2 Sp1 cis-reporter transcription, actives raise or lower the signal. The essentials: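 Read-out: fluorescence of 6-FAM-labeled, HpaI-digested RT-PCR products separated by capillary electrophoresis. HepG2 cells carried transfected cis-element reporter units and were exposed to chemicals for 24 h; gain or loss of signal fitted relative to DMSO.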

Assay [7] in a line: ATG_SREBP_CIS: Attagene CIS-FACTORIAL HepG2 Assay for human Sterol Regulatory Element Binding (SREBP) (AID 2282962). The conditions noted are these: HepG2 Attagene cis-factorial SREBP reporter, mRNA; actives raise or lower the signal. The essentials:
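Transfected HepG2 (cis-regulated reporter library, endogenous TFs) → compound 24 h → total RNA → oligo(dT) RT → reporter-specific PCR → FAM primer extension, HpaI cut → CE fluorescence. Fit bidirectional vs DMSO.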

The target in assay [8] is Signal transducer and activator of transcription 3 (Homo sapiens) (UniProt P40763). Description: ATG_STAT3_CIS: Attagene CIS-FACTORIAL HepG2 Assay for human Signal Transducer and Activator of Transcription 3 (STAT3) (AID 2282963). The conditions noted are these: HepG2, Attagene cis-factorial STAT3 reporter transcription; actives raise or lower the signal. The essentials:
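After a 24 h compound incubation, total RNA from MRTU-transfected HepG2 cells was converted to cDNA and reporter sequences PCR-amplified, labelled and profiled by capillary electrophoresis. Gain and loss of signal were referenced to DMSO.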

The nature of assay [9]: ATG_TA_CIS: Attagene CIS-FACTORIAL HepG2 Assay for human TA Basal Promoter (AID 2282964). The note with it: HepG2 Attagene CIS-factorial TA basal promoter reporter; actives raise or lower the signal. The essentials: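 Fluorescence from labelled RT-PCR reporter fragments, separated by capillary electrophoresis, gives the signal. Cells: HepG2 transiently carrying multiple reporter units, 24 h chemical dosing. Gain or loss relative to DMSO.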

Assay [10] can be described thus: ATG_TCF_b_cat_CIS: Attagene CIS-FACTORIAL HepG2 Assay for human T-Cell-Factor with beta-catenin (TCF/b-cat) (AID 2282965). The note with it: HepG2 TCF/beta-catenin cis-reporter transcription, actives raise or lower the signal. The essentials:
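Measured: reporter mRNA in HepG2 transiently transfected with cis-promoter reporter units, 24 h after chemical addition. Fitting was bidirectional, DMSO as negative control.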

The nature of assay [11]: ATG_TAL_CIS: Attagene CIS-FACTORIAL HepG2 Assay for human TAL Basal Promoter (AID 2282966).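 Note: background control endpoint measuring basal TAL promoter reporter mRNA not a specific factor.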 The note with it: HepG2 Attagene cis-factorial TAL promoter reporter; actives raise or lower the signal. The essentials:
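Readout: reporter mRNA, fluorescence by CE. System: HepG2, transient multi-reporter transfection, endogenous TF activity. Exposure: 24 h. Analysis: bidirectional, DMSO-normalized; background control.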

Assay [12] is described as follows: ATG_TGFb_CIS: Attagene CIS-FACTORIAL HepG2 Assay for human Transforming Growth Factor (TGF) (AID 2282967). The conditions noted are these: HepG2 Attagene CIS TGFb reporter, mRNA transcription; actives raise or lower the signal. The essentials:
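Bidirectional fitting relative to DMSO gave the endpoint. Underlying data: reporter mRNA from HepG2 cells carrying transiently transfected cis-regulated reporter constructs, harvested 24 h after dosing and analyzed by RT-PCR and capillary electrophoresis.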

A short description of assay [13]: ATG_VDRE_CIS: Attagene CIS-FACTORIAL HepG2 Assay for human Vitamin D Receptor Element (VDRE) (AID 2282968). The conditions noted are these: HepG2 VDRE cis-reporter transcription, actives raise or lower the signal. The essentials: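 In transiently transfected HepG2 liver cells, gain or loss of reporter mRNA after 24 h exposure is scored relative to DMSO, using fluorescence detection by capillary electrophoresis of RT-PCR products.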

Assay [14] is described as follows: ATG_M_19_TRANS: Attagene TRANS-FACTORIAL HepG2 Assay for M19 Transcription Factor (Internal Marker) (AID 2282974; active = hit-call score of the fitted dose curve at least 0.9, where 1 is the maximum). The note with it: HepG2 Attagene TRANS-FACTORIAL M19 internal marker reporter. The essentials: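 24 h chemical exposure of transiently transfected HepG2 (MRTU library). RNA → oligo(dT) RT → PCR → 6-FAM labelling → HpaI cut → CE fluorescence. Positive-direction fit vs DMSO baseline; background internal-marker readout.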

The target of assay [15] is Estrogen-related receptor gamma (Homo sapiens) (UniProt P62508). Description: ATG_ERRg_TRANS: Attagene TRANS-FACTORIAL HepG2 Assay for human Estrogen-Related Receptor gamma (ERRg) (AID 2282977; active = hit-call score of the fitted dose curve at least 0.9, where 1 is the maximum;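 note: hits increase reporter signal over DMSO so potencies reflect activators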). The note with it: HepG2 Attagene TRANS reporter, ERRg transactivation. An outline of the steps:
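HepG2 cells transiently transfected with multiplexed GAL4-UAS reporter units and chimeric NR-Gal4 constructs were exposed to test chemicals for 24 h. Reporter mRNA was measured by RT-PCR, 6-FAM primer extension, HpaI digestion and capillary electrophoresis; gain-of-signal versus DMSO.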

For assay [16], the target named is Estrogen receptor (Homo sapiens) (UniProt P03372). Nature of the assay: ATG_ERa_TRANS: Attagene TRANS-FACTORIAL HepG2 Assay for human Estrogen Receptor alpha (ERa) (AID 2282970; active = hit-call score of the fitted dose curve at least 0.9, where 1 is the maximum). The conditions noted are these: HepG2 Attagene TRANS ERa GAL4 reporter, mRNA. An outline of the steps:
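Transactivation via ERa-Gal4 chimera in HepG2; 24 hour incubation; reporter mRNA detected by fluorescence RT-PCR and capillary electrophoresis.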

The target in assay [17] is X-box-binding protein 1 (Homo sapiens) (UniProt P17861). Description: ATG_Xbp1_CIS: Attagene CIS-FACTORIAL HepG2 Assay for human X-box Binding Protein 1 (XBP1) (AID 2282972). The conditions noted are these: HepG2 XBP1 cis-element reporter, Attagene multiplex; actives raise or lower the signal. An outline of the steps:
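HepG2, transient MRTU transfection (cis-promoter driven), 24 h compound exposure. Total RNA → oligo(dT) RT → PCR → 6-FAM labeling → HpaI cut → CE. Bidirectional fit vs DMSO.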

Assay [18] is described as follows: ATG_GAL4_TRANS: Attagene TRANS-FACTORIAL HepG2 Assay for GAL4 (Internal Marker) (AID 2282976; active = hit-call score of the fitted dose curve at least 0.9, where 1 is the maximum). The note with it: HepG2 Attagene TRANS GAL4 internal marker reporter. The essentials:
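Fluorescence from capillary electrophoresis of labelled RT-PCR products quantifies reporter mRNA induction after 24 h dosing of HepG2 cells carrying transfected GAL4-UAS reporter transcription units. Vehicle DMSO serves as baseline.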

For assay [19], the target named is Nuclear receptor subfamily 1 group I member 3 (Homo sapiens) (UniProt Q14994). Description: ATG_CAR_TRANS: Attagene TRANS-FACTORIAL HepG2 Assay for human Constitutive Androstane Receptor (CAR) (AID 2282969; active = hit-call score of the fitted dose curve at least 0.9, where 1 is the maximum;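 note: activators raise reporter mRNA above DMSO so AC50 marks induction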). The conditions noted are these: HepG2 Attagene TRANS-FACTORIAL CAR reporter. The essentials:
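Readout is reporter mRNA induction, quantified by fluorescent primer extension and capillary electrophoresis after RT-PCR. Cells were HepG2 transiently carrying chimeric NR-Gal4 constructs with GAL4-UAS reporters, treated for 24 h; activity scored upward from DMSO.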

Sequence of Estrogen receptor (Homo sapiens) (P03372 whole entry, looked up, the tested form may be a part): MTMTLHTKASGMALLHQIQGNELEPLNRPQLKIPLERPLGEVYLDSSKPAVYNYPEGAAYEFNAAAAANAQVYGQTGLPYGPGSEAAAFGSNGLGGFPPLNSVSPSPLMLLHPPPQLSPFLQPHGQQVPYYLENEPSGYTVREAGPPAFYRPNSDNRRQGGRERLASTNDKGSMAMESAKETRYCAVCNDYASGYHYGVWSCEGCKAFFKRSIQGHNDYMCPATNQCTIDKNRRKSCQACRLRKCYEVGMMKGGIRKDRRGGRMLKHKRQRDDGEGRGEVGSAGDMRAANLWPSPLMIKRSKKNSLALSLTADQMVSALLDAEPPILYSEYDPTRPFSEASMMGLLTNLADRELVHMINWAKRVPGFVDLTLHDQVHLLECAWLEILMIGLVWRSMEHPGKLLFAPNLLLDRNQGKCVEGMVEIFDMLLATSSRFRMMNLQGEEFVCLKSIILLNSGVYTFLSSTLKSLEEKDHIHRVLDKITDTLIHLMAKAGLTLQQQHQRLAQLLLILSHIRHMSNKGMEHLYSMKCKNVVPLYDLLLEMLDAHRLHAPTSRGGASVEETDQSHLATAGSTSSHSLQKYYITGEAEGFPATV
Sequence of Transcription factor Sp1 (Homo sapiens) (P08047 whole entry, looked up): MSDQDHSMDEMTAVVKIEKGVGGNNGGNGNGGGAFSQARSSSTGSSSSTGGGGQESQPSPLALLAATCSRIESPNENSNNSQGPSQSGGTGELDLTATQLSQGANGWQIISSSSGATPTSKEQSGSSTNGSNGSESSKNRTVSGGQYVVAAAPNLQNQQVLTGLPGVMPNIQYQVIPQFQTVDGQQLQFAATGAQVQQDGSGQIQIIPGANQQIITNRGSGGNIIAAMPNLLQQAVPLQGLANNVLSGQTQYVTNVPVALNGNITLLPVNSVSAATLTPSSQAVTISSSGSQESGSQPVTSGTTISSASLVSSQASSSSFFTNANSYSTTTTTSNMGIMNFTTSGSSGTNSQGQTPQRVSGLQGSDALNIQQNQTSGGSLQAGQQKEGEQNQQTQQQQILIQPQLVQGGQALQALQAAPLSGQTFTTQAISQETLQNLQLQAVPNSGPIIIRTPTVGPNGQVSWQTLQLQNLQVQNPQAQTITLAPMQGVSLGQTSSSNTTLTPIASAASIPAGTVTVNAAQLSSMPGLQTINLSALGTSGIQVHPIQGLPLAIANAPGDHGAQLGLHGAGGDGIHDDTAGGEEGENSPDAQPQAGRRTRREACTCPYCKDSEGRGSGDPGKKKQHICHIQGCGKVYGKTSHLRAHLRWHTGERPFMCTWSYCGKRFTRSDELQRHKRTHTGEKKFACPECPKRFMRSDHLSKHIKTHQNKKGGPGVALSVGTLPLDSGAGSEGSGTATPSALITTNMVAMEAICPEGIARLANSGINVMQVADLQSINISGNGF
Sequence of Paired box protein Pax-6 (Homo sapiens) (P26367 whole entry, looked up): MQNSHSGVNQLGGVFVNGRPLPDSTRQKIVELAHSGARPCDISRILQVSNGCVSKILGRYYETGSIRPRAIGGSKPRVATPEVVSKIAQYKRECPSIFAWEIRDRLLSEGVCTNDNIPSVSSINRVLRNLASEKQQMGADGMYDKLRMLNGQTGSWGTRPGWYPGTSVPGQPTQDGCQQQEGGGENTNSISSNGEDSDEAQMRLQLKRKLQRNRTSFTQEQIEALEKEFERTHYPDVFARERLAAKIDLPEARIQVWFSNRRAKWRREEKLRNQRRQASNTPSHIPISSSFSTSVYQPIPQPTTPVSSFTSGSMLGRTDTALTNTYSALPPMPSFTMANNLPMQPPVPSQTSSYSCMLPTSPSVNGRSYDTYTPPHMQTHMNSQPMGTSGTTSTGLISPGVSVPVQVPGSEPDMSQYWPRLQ
Sequence of Signal transducer and activator of transcription 3 (Homo sapiens) (P40763 whole entry, looked up): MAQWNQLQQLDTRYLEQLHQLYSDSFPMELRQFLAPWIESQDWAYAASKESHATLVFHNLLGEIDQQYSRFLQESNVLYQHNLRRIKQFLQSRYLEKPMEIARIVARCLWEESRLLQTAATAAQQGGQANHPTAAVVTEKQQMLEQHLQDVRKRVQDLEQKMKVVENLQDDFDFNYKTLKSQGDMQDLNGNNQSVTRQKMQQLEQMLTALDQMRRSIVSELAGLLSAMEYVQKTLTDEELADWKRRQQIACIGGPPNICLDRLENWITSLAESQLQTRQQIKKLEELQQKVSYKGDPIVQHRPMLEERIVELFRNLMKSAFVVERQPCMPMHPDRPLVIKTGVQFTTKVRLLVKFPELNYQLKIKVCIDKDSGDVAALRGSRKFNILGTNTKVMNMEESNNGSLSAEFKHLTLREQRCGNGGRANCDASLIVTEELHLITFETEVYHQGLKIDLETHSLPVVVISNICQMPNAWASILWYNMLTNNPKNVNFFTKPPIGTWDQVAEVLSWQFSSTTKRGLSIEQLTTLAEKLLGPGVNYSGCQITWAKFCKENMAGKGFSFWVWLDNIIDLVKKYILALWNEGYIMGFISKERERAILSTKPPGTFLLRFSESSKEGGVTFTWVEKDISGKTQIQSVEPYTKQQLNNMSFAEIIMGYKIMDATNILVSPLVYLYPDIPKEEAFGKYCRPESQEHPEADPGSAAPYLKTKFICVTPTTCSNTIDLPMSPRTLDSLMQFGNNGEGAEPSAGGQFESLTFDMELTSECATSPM
Sequence of X-box-binding protein 1 (Homo sapiens) (P17861 whole entry, looked up): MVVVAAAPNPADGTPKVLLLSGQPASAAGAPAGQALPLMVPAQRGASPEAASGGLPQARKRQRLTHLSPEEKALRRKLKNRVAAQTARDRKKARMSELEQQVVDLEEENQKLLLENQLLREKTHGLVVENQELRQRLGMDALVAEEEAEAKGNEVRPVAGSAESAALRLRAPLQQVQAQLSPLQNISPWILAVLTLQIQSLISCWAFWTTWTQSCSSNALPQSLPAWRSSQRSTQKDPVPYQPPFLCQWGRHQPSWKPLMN
Sequence of Nuclear receptor subfamily 1 group I member 3 (Homo sapiens) (Q14994 whole entry, looked up, the tested form may be a part): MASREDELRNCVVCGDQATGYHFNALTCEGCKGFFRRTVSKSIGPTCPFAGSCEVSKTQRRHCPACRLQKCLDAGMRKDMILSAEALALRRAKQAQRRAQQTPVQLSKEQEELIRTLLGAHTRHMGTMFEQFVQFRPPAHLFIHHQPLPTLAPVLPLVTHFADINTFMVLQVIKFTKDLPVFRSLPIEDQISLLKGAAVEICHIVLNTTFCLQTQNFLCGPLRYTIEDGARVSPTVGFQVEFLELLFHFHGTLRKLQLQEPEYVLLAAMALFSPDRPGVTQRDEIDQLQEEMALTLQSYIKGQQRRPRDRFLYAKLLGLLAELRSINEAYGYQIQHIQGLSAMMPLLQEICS
Sequence of Estrogen-related receptor gamma (Homo sapiens) (P62508 whole entry, looked up, the tested form may be a part): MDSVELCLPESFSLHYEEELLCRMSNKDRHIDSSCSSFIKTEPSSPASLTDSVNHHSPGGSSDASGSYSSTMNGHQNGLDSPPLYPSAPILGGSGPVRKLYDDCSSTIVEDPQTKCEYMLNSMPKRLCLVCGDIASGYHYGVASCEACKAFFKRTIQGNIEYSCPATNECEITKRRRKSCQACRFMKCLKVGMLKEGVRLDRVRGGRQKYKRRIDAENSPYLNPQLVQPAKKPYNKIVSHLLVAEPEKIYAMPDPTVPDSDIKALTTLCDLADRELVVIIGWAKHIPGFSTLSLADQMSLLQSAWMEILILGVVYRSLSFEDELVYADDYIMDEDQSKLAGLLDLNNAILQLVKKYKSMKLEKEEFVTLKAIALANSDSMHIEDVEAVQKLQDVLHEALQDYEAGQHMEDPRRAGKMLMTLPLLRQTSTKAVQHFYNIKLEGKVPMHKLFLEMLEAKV

In the case of `NC(=O)NNC(N)=O`, the outcome in [1], in assay [2], in assay [3], in assay [4], in [5] and in assay [6] was inactive. For the same molecule, the call in [7], in [8], in [9], in assay [10], in assay [11] and in assay [12] was inactive. Moreover, the call in assay [13], in assay [14] and in assay [15] was inactive.

Turning to `c1ccc(CCCc2ccncc2)cc1`, the result in assay [1], in assay [3], in assay [4], in [5], in assay [6] and in assay [7] was inactive. The result in [8], in assay [9], in assay [10], in assay [11], in assay [12] and in assay [16] was inactive. Further, the result in [17] was inactive. Moreover, the half-maximal activity concentration (AC50) in assay [2] was 27 µM (active).

For the molecule `CCCCCCCCO[C@@H]1O[C@H](CO)[C@@H](O)[C@H](O)[C@H]1O`, the molecule was called inactive in assay [1], in assay [2], in assay [3], in assay [4], in [5] and in assay [6]. The molecule was called inactive in [7], in assay [8], in [9], in [10], in assay [11] and in assay [12]. The molecule was classed as inactive in [13], in [14] and in assay [18].

As for `O=Nc1ccc(O)cc1`, the molecule was classed as inactive in [1], in assay [2], in [3], in [4], in assay [5] and in assay [6]. Moreover, the molecule was classed as inactive in assay [7], in [8], in assay [9], in [10], in [11] and in [17]. Further, the AC50 in [16] is 48.5 µM (active).

For the molecule `C=COCCCC`, the result in assay [1], in assay [2], in assay [3], in assay [4], in assay [5] and in assay [6] was inactive. For the same molecule, the call in assay [7], in assay [8], in assay [9], in assay [10], in assay [11] and in assay [12] was inactive. Also, the call in [13], in assay [17], in assay [14] and in assay [18] was inactive.

`O=C(c1ccc(O)cc1)c1ccc(O)cc1O`: the molecule was called inactive in [1], in [4], in [5], in assay [6], in [8] and in assay [9]. Besides, the result in assay [10], in [11], in [12], in assay [19], in assay [17] and in [14] was inactive. Besides, the call in assay [18] was inactive. The AC50 in assay [2] was 35.8 µM (active); in assay [3], 100 µM (active); in assay [7], 100 µM (active); in assay [16], 1.03 µM (active).

For `COC(=O)/C=C\C(=O)O`, the outcome in assay [1], in assay [3], in [4], in assay [5], in assay [6] and in assay [7] was inactive. Also, the result in [8], in [9], in assay [10], in assay [11], in assay [12] and in assay [17] was inactive. The AC50 in assay [2] is 30.7 µM (active).

Regarding `C=CC(=O)NC(C)(C)CS(=O)(=O)O`, the molecule was classed as inactive in assay [1], in assay [2], in assay [3], in assay [4], in assay [5] and in [6]. In addition, the molecule was called inactive in assay [7], in assay [8], in assay [9], in assay [10], in assay [11] and in assay [12]. In addition, the call in assay [19], in assay [17], in assay [14] and in assay [18] was inactive.

Take `CCC(CC)C(=O)O`: the result in assay [1], in assay [2], in [3], in assay [4], in assay [5] and in assay [6] was inactive. Also, the molecule was classed as inactive in assay [7], in assay [8], in [9], in assay [10], in [12] and in assay [13]. In addition, the result in assay [17], in [14] and in assay [18] was inactive.

(Values after PubChem BioAssay (EPA / NIEHS).)
